Results reported in PubChem BioAssay.
Inconclusive results are not listed. Active and inactive are the calls of the source. Unless noted, how the calls were made is not given here.

Tests used:
[1] = rapamycin-like changes in RPL19A-GFP expression – cell-based, S. cerevisiae, multiplex flow cytometry, primary screen (AID 1862; in the data active means percent of DMSO control GFP below about 86%;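 further: lower values mimic rapamycin by blocking the RPL19A rise seen in DMSO cells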); conditions: S. cerevisiae RPL19A-GFP strain, flow cytometry fluorescence, 3 h; at 10 µM; stronger effect = lower value
[2] = TOR pathway GLN3 branch reporter MEP2-GFP changes – S. cerevisiae, multiplex flow cytometry, primary screen (AID 1867;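 active means GFP response, as percent of the DMSO control, above the screen-wide mean plus 3 SD, about 139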;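 further: median GFP channel fluorescence of barcode-gated MEP2-GFP cells measured by flow cytometry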); conditions: S. cerevisiae MEP2-GFP strain, 3 h, at 10 µM, stronger effect = higher value
[3] = TOR pathway RTG branch CIT2 reporter changes – S. cerevisiae, GFP fusion, multiplex flow cytometry, primary screen (AID 1870;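 active means percent response above a set limit, the screen-wide mean plus 3 SD, cut at about 130% in these data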;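 further: barcoded CIT2-GFP strain pooled with four other GFP strains with rapamycin as positive control; median GFP fluorescence per well over plate mean of DMSO wells so 100% = DMSO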); conditions: S. cerevisiae CIT2-GFP expression, 3 h, at 10 µM, stronger effect = higher value
[4] = TOR pathway LAP4-GFP level changes – S. cerevisiae, multiplex flow cytometry, primary screen (AID 1873;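 active means GFP signal, as percent of the solvent control, above the screen mean plus 3 SD, about 149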); conditions: S. cerevisiae LAP4-GFP expression, 3 h, at 10 µM, stronger effect = higher value
[5] = reduced mouse 2C T cell binding to pMHC/ICAM-1 vesicles – MLPCN validation set, flow cytometry, LFA-1/ICAM-1 modulator project, pilot screen (AID 2523;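 active means response below a set limit, under 55% cells CD8-positive and vesicle-bound, and CD8 cells' 90th-percentile brightness under 279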;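 on vesicle binding response: mean PE anti-B7-1 fluorescence of CD8+ cells relative to row control; 100% = QL9-loaded vesicles with DMSO vehicle in the same plate row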); conditions: 2C mouse CD8+ T cells, at 7 µM, stronger effect = lower value; double positive events: measured here: CD8+/vesicle+ event percentage
[6] = target: Integrin beta-1 (Homo sapiens) + Integrin alpha-4 (Homo sapiens) (UniProt P13612+P05556); assay: alpha4beta1 integrin LIBS antibody binding reduction – U937 cells, HUTS-21 mAb, flow cytometry, validation set, VLA-4 allosteric modulator project, pilot screen (AID 2674;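 active means inhibition above 50%, about 3 SD of the validation set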;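 further: antibody binding induced by the VLA-4 ligand LDV present at three times its Kd; 0% = LDV ligand with antibody and no compound and 100% = antibody without LDV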); conditions: HUTS-21 LIBS mAb binding, at 6.7 µM, stronger effect = higher value
[7] = calorie-restriction mimetic ROS inhibitors, yeast – validation compound set, pilot screen (AID 2706;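 active means superoxide response below 65% of plate, a cut near 3 SD across the whole screen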;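 further: yeast exposed to compound for one week at 30 degrees C before staining; 100% = mean of all compound wells on the same plate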); conditions: S. cerevisiae aging, superoxide DHE fluorescence; at 10 µM; stronger effect = lower value
[8] = target: Beta-adrenergic receptor kinase 1 (Homo sapiens) (UniProt P25098); assay: GRK2 binders displacing RNA aptamer, biochemical, validation, human GRK2, bead flow cytometry (AID 488806;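 active means aptamer binding inhibition above 30%, about 3 SD of noise from non-fluorescent compounds; inactive means inhibition at or below 30%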); conditions: bead-bound GRK2, FAM-aptamer displacement, at 10 µM, stronger effect = higher value
Sequence of Beta-adrenergic receptor kinase 1 (Homo sapiens) (P25098 whole entry, looked up): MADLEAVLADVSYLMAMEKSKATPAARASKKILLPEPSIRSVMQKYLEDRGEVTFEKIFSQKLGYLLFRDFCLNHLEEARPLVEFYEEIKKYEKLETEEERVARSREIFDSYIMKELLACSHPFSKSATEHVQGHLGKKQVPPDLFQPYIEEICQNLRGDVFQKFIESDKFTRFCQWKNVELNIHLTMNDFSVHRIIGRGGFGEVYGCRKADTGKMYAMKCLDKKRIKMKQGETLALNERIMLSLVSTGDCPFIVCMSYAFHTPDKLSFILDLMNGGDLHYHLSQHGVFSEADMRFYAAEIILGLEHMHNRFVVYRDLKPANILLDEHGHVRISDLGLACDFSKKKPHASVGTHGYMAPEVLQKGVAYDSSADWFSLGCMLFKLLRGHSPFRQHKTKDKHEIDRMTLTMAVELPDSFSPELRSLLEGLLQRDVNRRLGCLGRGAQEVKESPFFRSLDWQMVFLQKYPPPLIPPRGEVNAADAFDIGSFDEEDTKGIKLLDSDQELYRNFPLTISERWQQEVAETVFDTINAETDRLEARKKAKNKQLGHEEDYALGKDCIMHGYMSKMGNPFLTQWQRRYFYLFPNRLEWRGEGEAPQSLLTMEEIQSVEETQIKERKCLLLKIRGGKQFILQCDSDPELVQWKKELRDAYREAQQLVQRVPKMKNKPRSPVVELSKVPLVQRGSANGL

[9] = target: AP-2 complex subunit beta (Homo sapiens) (UniProt P63010); assay: beta-arrestin/AP2 interaction blockers – biochemical, validation set, GST-AP2 beads, flow cytometry, pilot screen (AID 504541;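 active means inhibition above 54%, about 3 SD of non-fluorescent compounds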;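 further: AP2 carries R879A mutation and is captured from E. coli lysate; bead-bound FITC arrestin peptide fluorescence measuring arrestin peptide binding to AP2; 0% = DMSO wells and 100% = excess unlabeled arrestin peptide control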); conditions: FITC arrestin peptide, at 10 µM, stronger effect = higher value
Sequence of AP-2 complex subunit beta (Homo sapiens) (P63010 whole entry, looked up, one chain of several): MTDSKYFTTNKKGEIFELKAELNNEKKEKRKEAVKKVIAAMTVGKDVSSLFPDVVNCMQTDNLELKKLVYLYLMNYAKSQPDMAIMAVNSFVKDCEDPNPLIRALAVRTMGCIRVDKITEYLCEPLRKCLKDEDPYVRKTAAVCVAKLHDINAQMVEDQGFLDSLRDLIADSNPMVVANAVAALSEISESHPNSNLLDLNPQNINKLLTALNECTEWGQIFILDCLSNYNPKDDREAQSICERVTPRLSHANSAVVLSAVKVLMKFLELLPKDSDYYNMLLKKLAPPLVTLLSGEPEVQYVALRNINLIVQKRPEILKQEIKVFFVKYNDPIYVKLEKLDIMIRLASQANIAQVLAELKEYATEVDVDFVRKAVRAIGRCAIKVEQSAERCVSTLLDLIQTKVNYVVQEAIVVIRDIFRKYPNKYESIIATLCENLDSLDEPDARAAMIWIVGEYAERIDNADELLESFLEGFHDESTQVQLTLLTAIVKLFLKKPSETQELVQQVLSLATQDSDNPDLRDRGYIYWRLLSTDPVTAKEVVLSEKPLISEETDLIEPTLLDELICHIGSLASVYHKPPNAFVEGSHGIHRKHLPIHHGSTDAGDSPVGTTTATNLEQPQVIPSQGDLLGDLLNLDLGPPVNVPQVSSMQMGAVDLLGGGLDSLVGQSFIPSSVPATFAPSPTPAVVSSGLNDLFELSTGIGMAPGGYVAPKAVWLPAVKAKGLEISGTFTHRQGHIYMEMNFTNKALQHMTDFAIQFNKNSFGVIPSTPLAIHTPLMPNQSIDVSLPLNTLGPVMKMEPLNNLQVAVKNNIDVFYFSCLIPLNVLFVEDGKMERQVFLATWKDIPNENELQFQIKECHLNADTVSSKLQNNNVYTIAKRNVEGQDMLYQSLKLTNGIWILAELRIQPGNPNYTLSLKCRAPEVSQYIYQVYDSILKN

[10] = cytosolic pH regulators acting via V-ATPase – S. cerevisiae, pHLuorin, HTS validation (AID 504600; in the data active means response above about 15%;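 further: plate controls were DMSO for no effect and reference compound for full effect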); conditions: V-ATPase proton transport, at 10 µM, stronger effect = higher value
[11] = test system: anti-desmoglein-3 scFv antibody binding to human DSG3; assay: blockers of pathogenic pemphigus antibody–desmoglein-3 binding – biochemical, validation compound set, bead-based, flow cytometry, pilot screen (AID 588368;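 active means binding below the plate cutoff, the plate median minus 3 SD, with a reading above zero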;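 further: signal is the median channel fluorescence of bead-bound GFP antibody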); conditions: Protein G beads, DSG3-Fc, scFv-GFP binding, at 10 µM, stronger effect = lower value
[12] = test system: Botulinum neurotoxin type F light chain protease (Clostridium botulinum); assay: Clostridium botulinum type F light chain protease inhibitors, microsphere substrate cleavage, validation (AID 588459); conditions: multiplex microsphere protease substrate cleavage assay, flow cytometry; at 10 µM; stronger effect = higher value
[13] = target: Botulinum neurotoxin type A (Clostridium botulinum) (UniProt P0DPI0); assay: BoNT/A light chain protease inhibitors, biochemical, multiplex microsphere flow cytometry, validation set (AID 588460); conditions: at 10 µM, stronger effect = higher value
Sequence of Botulinum neurotoxin type A (Clostridium botulinum) (P0DPI0 whole entry, looked up): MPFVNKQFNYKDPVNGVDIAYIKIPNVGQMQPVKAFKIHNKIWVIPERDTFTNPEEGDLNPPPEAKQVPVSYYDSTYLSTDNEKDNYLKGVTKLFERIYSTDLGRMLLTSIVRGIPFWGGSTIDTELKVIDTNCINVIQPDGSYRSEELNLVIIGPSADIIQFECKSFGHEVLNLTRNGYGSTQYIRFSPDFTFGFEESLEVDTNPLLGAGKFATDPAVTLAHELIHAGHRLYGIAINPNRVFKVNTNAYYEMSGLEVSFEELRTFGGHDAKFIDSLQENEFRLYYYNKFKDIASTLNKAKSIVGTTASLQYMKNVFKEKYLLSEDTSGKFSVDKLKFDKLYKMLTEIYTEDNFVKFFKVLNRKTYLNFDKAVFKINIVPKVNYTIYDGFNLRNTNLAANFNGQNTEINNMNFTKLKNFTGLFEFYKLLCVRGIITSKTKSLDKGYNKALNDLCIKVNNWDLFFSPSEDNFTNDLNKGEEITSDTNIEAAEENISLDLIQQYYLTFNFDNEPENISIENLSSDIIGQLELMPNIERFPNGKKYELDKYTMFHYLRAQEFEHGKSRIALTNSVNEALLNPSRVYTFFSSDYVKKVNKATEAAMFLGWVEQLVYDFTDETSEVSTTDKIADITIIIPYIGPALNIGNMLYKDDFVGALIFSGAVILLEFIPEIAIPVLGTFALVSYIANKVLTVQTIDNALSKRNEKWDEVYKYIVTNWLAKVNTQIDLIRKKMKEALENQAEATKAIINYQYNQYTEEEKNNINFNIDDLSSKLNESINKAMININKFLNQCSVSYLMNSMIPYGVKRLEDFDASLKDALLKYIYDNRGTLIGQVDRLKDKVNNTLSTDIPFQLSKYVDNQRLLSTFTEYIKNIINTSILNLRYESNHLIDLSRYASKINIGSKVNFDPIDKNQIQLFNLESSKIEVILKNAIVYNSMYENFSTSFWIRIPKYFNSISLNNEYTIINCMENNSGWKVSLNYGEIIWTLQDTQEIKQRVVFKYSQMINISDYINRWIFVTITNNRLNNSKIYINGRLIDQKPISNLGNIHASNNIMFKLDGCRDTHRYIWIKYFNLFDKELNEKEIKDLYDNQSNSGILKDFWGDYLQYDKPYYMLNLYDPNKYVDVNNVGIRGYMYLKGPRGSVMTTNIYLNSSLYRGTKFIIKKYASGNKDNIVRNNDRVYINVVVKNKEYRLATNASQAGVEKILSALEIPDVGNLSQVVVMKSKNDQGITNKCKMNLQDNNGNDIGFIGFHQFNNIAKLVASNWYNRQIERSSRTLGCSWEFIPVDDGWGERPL

[14] = target: Lethal factor (Bacillus anthracis) (UniProt P15917); assay: Bacillus anthracis lethal factor inhibition, microsphere flow cytometry protease assay, validation at 10 µM (AID 588461); conditions: multiplex microsphere protease cleavage assay, stronger effect = higher value
Sequence of Lethal factor (Bacillus anthracis) (P15917 whole entry, looked up): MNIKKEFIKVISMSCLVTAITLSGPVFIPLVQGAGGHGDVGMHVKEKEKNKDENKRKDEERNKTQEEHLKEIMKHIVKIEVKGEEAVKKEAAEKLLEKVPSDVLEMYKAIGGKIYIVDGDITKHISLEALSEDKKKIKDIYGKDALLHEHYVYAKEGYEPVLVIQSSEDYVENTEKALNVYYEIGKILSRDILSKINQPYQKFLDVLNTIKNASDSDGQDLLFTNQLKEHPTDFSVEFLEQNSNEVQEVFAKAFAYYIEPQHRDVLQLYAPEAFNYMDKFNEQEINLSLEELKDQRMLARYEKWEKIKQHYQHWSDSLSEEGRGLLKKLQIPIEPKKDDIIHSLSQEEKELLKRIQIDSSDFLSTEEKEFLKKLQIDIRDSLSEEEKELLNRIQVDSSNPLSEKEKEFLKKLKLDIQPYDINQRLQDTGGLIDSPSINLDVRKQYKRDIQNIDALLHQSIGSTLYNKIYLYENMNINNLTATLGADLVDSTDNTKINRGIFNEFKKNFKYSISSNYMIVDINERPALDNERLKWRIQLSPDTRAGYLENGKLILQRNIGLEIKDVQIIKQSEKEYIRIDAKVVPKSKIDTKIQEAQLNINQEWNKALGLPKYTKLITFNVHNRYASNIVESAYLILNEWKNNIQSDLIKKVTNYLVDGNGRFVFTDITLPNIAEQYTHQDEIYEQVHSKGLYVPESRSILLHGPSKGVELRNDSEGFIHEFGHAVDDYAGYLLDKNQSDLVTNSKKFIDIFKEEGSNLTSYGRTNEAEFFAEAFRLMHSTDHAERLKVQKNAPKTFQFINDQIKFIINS

[15] = Nile Red efflux blockade in pump-expressing yeast – validation compound set, multiplex, phenotypic, pilot screen (AID 588506;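 active means efflux inhibition above 0.42, the validation set average plus 4 SD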;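 further: Nile Red retained in cells so higher fluorescence means more efflux inhibition; 0 = negative control wells and 1 = enniatin B 25 µM full block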); conditions: S. cerevisiae pump-expressing triplex, Nile Red efflux flow cytometry; at 10 µM; stronger effect = higher value
[16] = target: ATP-binding cassette sub-family B member 6 (Homo sapiens) (UniProt Q9NP58); assay: blockers of ABCB6-driven porphyrin uptake – K562-ABCB6 cells, flow cytometry, validation set, pilot screen (AID 588550;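 active means inhibition above the screen-wide mean plus 3 SD, about 51%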;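 further: 0% = DMSO wells and 100% = benzethonium chloride 70 µM positive control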); conditions: K562-ABCB6 porphyrin accumulation, 1 h, at 10 µM, stronger effect = higher value
Sequence of ATP-binding cassette sub-family B member 6 (Homo sapiens) (Q9NP58 whole entry, looked up): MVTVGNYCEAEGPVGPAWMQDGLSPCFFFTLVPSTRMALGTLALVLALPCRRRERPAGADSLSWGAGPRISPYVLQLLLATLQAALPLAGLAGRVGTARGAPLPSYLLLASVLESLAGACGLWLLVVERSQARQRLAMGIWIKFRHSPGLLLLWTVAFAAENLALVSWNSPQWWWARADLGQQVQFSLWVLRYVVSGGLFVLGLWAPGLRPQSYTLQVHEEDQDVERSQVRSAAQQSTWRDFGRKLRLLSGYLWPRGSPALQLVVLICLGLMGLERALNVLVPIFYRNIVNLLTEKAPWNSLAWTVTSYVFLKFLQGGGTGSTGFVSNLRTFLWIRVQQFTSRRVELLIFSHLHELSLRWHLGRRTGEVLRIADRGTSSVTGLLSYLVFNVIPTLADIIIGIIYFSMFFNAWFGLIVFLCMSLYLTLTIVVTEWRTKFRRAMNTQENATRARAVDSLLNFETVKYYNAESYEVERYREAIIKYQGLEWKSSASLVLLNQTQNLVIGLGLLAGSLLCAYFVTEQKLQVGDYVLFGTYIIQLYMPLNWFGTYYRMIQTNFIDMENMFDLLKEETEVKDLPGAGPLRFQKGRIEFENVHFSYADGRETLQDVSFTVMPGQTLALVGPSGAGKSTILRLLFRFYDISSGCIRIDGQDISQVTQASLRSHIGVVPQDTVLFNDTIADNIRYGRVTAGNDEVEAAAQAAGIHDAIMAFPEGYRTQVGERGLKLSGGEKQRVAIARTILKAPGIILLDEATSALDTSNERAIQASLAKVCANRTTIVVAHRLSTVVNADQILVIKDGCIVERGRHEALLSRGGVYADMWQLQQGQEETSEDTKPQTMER

[17] = AML differentiation inducers, ER-HoxA9 marrow cells – cell-based, GFP/MAC1 double positive, flow cytometry, validation set, primary screen (AID 588685;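 active means differentiation response of at least 50%, scaled between solvent and reference control, from cells with both markers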;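 further: compound exposure lasts four days before antibody staining and flow analysis; 0% = DMSO wells and 100% = 5 µM fulvestrant positive control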); conditions: stronger effect = higher value
[18] = hit retest on RPL19A-GFP reporter strain – cell-based, S. cerevisiae, flow cytometry, cherry picks, mother/daughter gates, confirmation (AID 2270;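 active means GFP response below 50% of the DMSO control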); conditions: 3 h, at 10 µM, stronger effect = lower value, 100 = same GFP as DMSO wells
[19] = yeast TOR pathway reporter LAP4-GFP change – cell-based, cherry picks, flow cytometry, mother/daughter gates, confirmation (AID 2271;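 active means GFP response above 150% of the DMSO control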;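 further: ratio of sample to DMSO plate mean so 100% equals DMSO level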); conditions: S. cerevisiae LAP4-GFP strain, 3 h, at 10 µM, stronger effect = higher value
[20] = TOR pathway CIT2 reporter hit retest – S. cerevisiae, GFP fusion, cherry picks, mother/daughter gates, confirmation (AID 2274;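 active means GFP response above 150% of the DMSO level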); conditions: S. cerevisiae CIT2-GFP strain, flow cytometry, 3 h, at 10 µM, stronger effect = higher value
[21] = measured here: daughter cell gate
[22] = measured here: mother cell gate
[23] = measured here: daughter cell gate response
[24] = measured here: mother cell gate response

Fc1ccc(C(OCCN2CCCC2)c2ccc(Br)cc2)cc1 (configuration not stated)
69.4%: double positive events [5]
inactive: percent of DMSO control GFP [1] 98.8% | GFP response vs DMSO [2] 98.5% | percent response of DMSO control [3] 93.9% | GFP response vs DMSO [4] 109% | vesicle binding response [5] 310% | inhibition [6] -4.52% | superoxide response (% of plate) [7] 94.6% | aptamer binding inhibition [8] -9% | inhibition [9] -3.21% | response [10] 0.75% | binding (% of control) [11] 103% | inhibition [12] 5.6% | inhibition [13] -0.6% | inhibition [14] 3% | inhibition [16] 7% | differentiation response [17] 16.8%
active: efflux inhibition (fraction of control) [15] 0.84

CCCCn1c(=O)c(C(=O)Nc2ccsc2C(=O)OC)c(O)c2ccccc21
95.6%: GFP response, % of DMSO [20, 22]
94.1%: GFP response relative to DMSO [19, 24]
inactive: GFP response vs DMSO [18] 101% | GFP response relative to DMSO [19] 94.4% | GFP response, % of DMSO [20] 95.9%
94.9%: GFP response vs DMSO [18, 21]
95.9%: GFP response relative to DMSO [19, 23]
93.8%: GFP response, % of DMSO [20, 21]
100%: GFP response vs DMSO [18, 22]

N#CC(C#N)=Cc1ccc(N2CCCC2)cc1
inactive: GFP response vs DMSO [18] 105% | GFP response relative to DMSO [19] 111% | GFP response, % of DMSO [20] 105%
112%: GFP response relative to DMSO [19, 24]
102%: GFP response vs DMSO [18, 21]
107%: GFP response vs DMSO [18, 22]
109%: GFP response relative to DMSO [19, 23]
104%: GFP response, % of DMSO [20, 22]
106%: GFP response, % of DMSO [20, 21]

CC(C)[C@@]1(NC(=O)[C@@H]2C[C@@H]3c4cccc5[nH]cc(c45)C[C@H]3N(C)C2)O[C@@]2(O)[C@@H]3CCCN3C(=O)[C@H](Cc3ccccc3)N2C1=O
74.1%: double positive events [5]
inactive: percent of DMSO control GFP [1] 88.4% | GFP response vs DMSO [2] 132% | percent response of DMSO control [3] 112% | GFP response vs DMSO [4] 84.2% | vesicle binding response [5] 240% | inhibition [6] -14.9% | superoxide response (% of plate) [7] 98.1% | aptamer binding inhibition [8] -3% | inhibition [9] 0.81% | response [10] 1.06% | binding (% of control) [11] 114% | inhibition [12] -9.2% | inhibition [13] -1.6% | inhibition [14] -32% | efflux inhibition (fraction of control) [15] 0.37 | inhibition [16] 9% | differentiation response [17] 4.09%

CCNC(=O)[C@H]1O[C@@H](n2cnc3c(N)ncnc32)[C@H](O)[C@@H]1O
48.3%: double positive events [5]
active: aptamer binding inhibition [8] 66%
inactive: percent of DMSO control GFP [1] 97% | GFP response vs DMSO [2] 115% | percent response of DMSO control [3] 104% | GFP response vs DMSO [4] 88.6% | inhibition [6] 15.2% | superoxide response (% of plate) [7] 111% | inhibition [9] 3.14% | response [10] 0.72% | binding (% of control) [11] 107% | inhibition [12] -4.2% | inhibition [13] 0% | inhibition [14] 2.8% | efflux inhibition (fraction of control) [15] 0.37 | inhibition [16] 11% | differentiation response [17] 5.73%

C[C@]12CC[C@@H]3c4ccc(O)c(O)c4CC[C@H]3[C@@H]1CC[C@@H]2O
inactive: vesicle binding response [5] 107% | inhibition [6] 27.7% | superoxide response (% of plate) [7] 101% | aptamer binding inhibition [8] -1% | inhibition [9] 1.47% | response [10] -0.32% | binding (% of control) [11] 108% | inhibition [12] 0.2% | inhibition [13] -0.1% | inhibition [14] 2% | efflux inhibition (fraction of control) [15] -0.28 | inhibition [16] 7% | differentiation response [17] 3.03%
51%: double positive events [5]

O=c1oc2ccccc2c(O)c1[C@H]1c2ccc(O)cc2Oc2c1c(=O)oc1ccccc21
192%: GFP response relative to DMSO [19, 24]
active: GFP response relative to DMSO [19] 190%
167%: GFP response relative to DMSO [19, 23]
98.9%: GFP response vs DMSO [18, 22]
71.9%: GFP response, % of DMSO [20, 22]
78.5%: GFP response, % of DMSO [20, 21]
96.1%: GFP response vs DMSO [18, 21]
inactive: GFP response vs DMSO [18] 108% | GFP response, % of DMSO [20] 76.9%

C[C@H]1CCCC(=O)CCCCCc2cc(O)cc(O)c2C(=O)O1
inactive: vesicle binding response [5] 160% | inhibition [6] 0.59% | superoxide response (% of plate) [7] 101% | aptamer binding inhibition [8] -1% | inhibition [9] -10.7% | response [10] 6% | binding (% of control) [11] 106% | inhibition [12] -0.4% | inhibition [13] -1.7% | inhibition [14] 4.1% | efflux inhibition (fraction of control) [15] -0.13 | inhibition [16] 0% | differentiation response [17] 5.85%
60.2%: double positive events [5]

C[C@]12CCC(=O)C(O)=C1CC[C@@H]1[C@@H]2CC[C@]2(C)C(=O)CC[C@@H]12
97.5%: GFP response vs DMSO [18, 21]
68.3%: double positive events [5]
105%: GFP response, % of DMSO [20, 22]
99.2%: GFP response vs DMSO [18, 22]
inactive: GFP response vs DMSO [18] 99.3% | GFP response relative to DMSO [19] 102% | GFP response, % of DMSO [20] 104% | vesicle binding response [5] 118% | inhibition [6] 10.3% | superoxide response (% of plate) [7] 97.5% | aptamer binding inhibition [8] 1% | inhibition [9] 0.25% | response [10] -1.14% | binding (% of control) [11] 110% | inhibition [12] 0.8% | inhibition [13] -1.4% | inhibition [14] -6.6% | efflux inhibition (fraction of control) [15] -0.17 | inhibition [16] 21% | differentiation response [17] 3.28%
102%: GFP response relative to DMSO [19, 23]
103%: GFP response relative to DMSO [19, 24] | GFP response, % of DMSO [20, 21]

C[C@]12CCC(=O)C=C1CC[C@@H]1[C@@H]2C(=O)C[C@]2(C)C(=O)CC[C@@H]12
61%: double positive events [5]
inactive: vesicle binding response [5] 259% | inhibition [6] 6.55% | superoxide response (% of plate) [7] 76.3% | aptamer binding inhibition [8] 3% | inhibition [9] 0.49% | response [10] -0.42% | binding (% of control) [11] 99.9% | inhibition [12] -1.7% | inhibition [13] 1% | inhibition [14] -4.7% | efflux inhibition (fraction of control) [15] 0.12 | inhibition [16] -30% | differentiation response [17] 5.85%

Cc1c2ccncc2c(C)c2c1[nH]c1ccccc12
inactive: vesicle binding response [5] 710% | superoxide response (% of plate) [7] 84.9% | aptamer binding inhibition [8] -5% | inhibition [9] 5.87% | response [10] -2.57% | binding (% of control) [11] 180% | inhibition [12] 2.4% | inhibition [13] 2.8% | inhibition [14] 2% | efflux inhibition (fraction of control) [15] 0.3 | differentiation response [17] 18%
61%: double positive events [5]
